Screens deposited in PubChem by several laboratories.
Most compounds without a hit are left out; they make up all but 32% or so of the library.
PostGolgi ctrl: growth inhibition of yeast control strain, primary screen, counter-screen for post-Golgi transport modulator project; efflux-deficient yeast background strain, growth absorbance A615, 16 h; inhibition, % at 10 µM; hit rate 5% among 98,000
CYP2C19 inhib: blockers of cytochrome P450 2C19 activity – biochemical, luminescence, ADME assay, primary screen; CYP2C19 Supersomes, luciferin-H EGE luminescence, 30 min; AID 778, 2007; hit rate 21% among 96,000; inhibition, % at 5 µM; P33261;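 active = CYP2C19 inhibition above a set limit at 5 µM in the primary screen, cut at about 50% in these data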;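 note: plate controls were negative control wells for no effect and 2.5 mM tranylcypromine positive control for full effect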
PostGolgi yeast: phenotypic screen on post-Golgi transport, primary screen. hit rate 0.9% among 98,000. AID 739, 2007. post-Golgi transport phenotypic cell assay. inhibition, % at 10 µM;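 note: yeast cells grown in 1536-well plates; yeast grown about 18 h at 30C before absorbance read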
CYP2C19 activ: human CYP2C19 activators, primary screen, biochemical, luminescence; recombinant CYP2C19, luciferin-H EGE luminescence; stronger effect = higher value; 0 = fully inhibited enzyme, 1 = untreated enzyme; activation factor at 5 µM; AID 1025, 2008; 96,000 tested, under 10 active;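 active = activation factor of at least 2 at 5 µM in the primary screen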;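 note: 0 = wells with 2.5 mM tranylcypromine and 1 = vehicle-only wells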
CYP2C9 inh: blockers of cytochrome P450 2C9 activity – biochemical, luminescence, ADME assay, primary screen. inhibition, % at 5 µM. hit rate 20% among 96,000. CYP2C9 Supersomes, luciferin-H conversion;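 active = blocking of liver enzyme CYP2C9 beyond about 50% at 5 µM, limit read from the data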
Target sequence (P11712 whole entry, looked up): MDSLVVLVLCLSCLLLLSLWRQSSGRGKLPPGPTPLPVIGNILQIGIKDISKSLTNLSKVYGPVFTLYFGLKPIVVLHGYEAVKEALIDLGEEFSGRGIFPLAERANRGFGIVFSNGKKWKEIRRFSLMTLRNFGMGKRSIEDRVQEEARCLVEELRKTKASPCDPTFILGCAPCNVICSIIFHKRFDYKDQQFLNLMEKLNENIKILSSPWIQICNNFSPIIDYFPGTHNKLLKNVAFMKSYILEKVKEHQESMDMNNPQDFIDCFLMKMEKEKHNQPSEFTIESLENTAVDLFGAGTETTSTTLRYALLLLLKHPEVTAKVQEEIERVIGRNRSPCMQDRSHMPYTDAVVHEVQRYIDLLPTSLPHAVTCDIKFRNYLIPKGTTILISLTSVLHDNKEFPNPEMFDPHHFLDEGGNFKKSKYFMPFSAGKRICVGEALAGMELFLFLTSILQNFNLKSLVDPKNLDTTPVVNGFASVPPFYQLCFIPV
CYP2C9 activ: human CYP2C9 activators, primary screen, biochemical, luminescence | Cytochrome P450 2C9 (Homo sapiens), P11712 | hit rate 1.4% among 96,000 | recombinant CYP2C9, luciferin-H conversion; stronger effect = higher value; factor 1 = untreated enzyme, 0 = blocked | activation factor at 5 µM | AID 1024, 2008;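 active = activation factor of 2 or more for CYP2C9 at a 5 µM dose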;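 note: 0 = sulfaphenazole-blocked wells and 1 = vehicle-only wells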
An asterisk follows results filed as active; · = no result given. Cut-off read from the data, not from the text of the source, unless noted: active = inhibition above about 30%; inactive = the rest.

SMILES	PostGolgi ctrl	CYP2C19 inhib	PostGolgi yeast	CYP2C19 activ	CYP2C9 inh	CYP2C9 activ
Cn1c2ccccc2c2c(C(=O)NCc3ccco3)cn(C3CCCCC3)c(=O)c21	-1	20	1	0.8	45	0.5
CC(=O)Nc1ccc(-c2nnc(SCC(=O)Nc3ccc4c(c3)oc3ccccc34)n2C)cc1	5	47	-6	0.5	69*	0.3
Cc1oc(C)c(C(=O)Nc2ccc(CC(=O)O)cc2)c1C(=O)Nc1ccc(CC(=O)O)cc1	2	-5	5	1	4	1
COc1ccc(NC(=O)c2cc(Cl)ccc2NC(=O)c2ccco2)c(OC)c1	13	73*	20	0.3	94*	0.1
COC(=O)c1c(NC(=O)C2CC=CCC2C(=O)O)sc(C)c1C (configuration not stated)	-5	21	3	0.8	71*	0.3
CCOC(=O)CCn1nnc(N)n1	26	11	-5	0.9	31	0.7
COc1ccc(-c2cc(N)n(CCC#N)n2)c(OC)c1	15	12	5	0.9	-6	1.1
Cc1ccc2nsnc2c1S(=O)(=O)Nc1cccc2nsnc12	26	23	14	0.8	90*	0.1
CCOc1ccc(NC(=O)C2CCN(C(=O)NCc3ccccc3)CC2)cc1	8	-2	-7	1	-5	1
CCOC(=O)Cc1nc2ccccc2[nH]1	-3	11	-4	0.9	-13	1.1
O=C(NCC(=O)N(CC1CCCO1)C(C(=O)NC1CCCC1)c1cccnc1)c1ccco1 (configuration not stated)	5	-8	21	1.1	-6	1.1
Cc1cc(C)c2c(N)c(C(=O)N3CCN(c4ncccn4)CC3)sc2n1	9	50*	0	0.5	42	0.6
CCCc1nc2ccc(NC(=O)c3ccco3)cc2c(=O)n1Cc1ccc(Cl)cc1	11	12	1	0.9	4	1
COc1ccc(OC)c(S(=O)(=O)N(C)CC(=O)Nc2ccccc2OC)c1	10	77*	-2	0.2	26	0.7
CC(=O)Nc1ccc(S(=O)(=O)N2CCSC2c2ccccc2Cl)cc1 (configuration not stated)	3	12	0	0.9	3	1
O=C(c1ccco1)N1CCN(C(c2ccccc2Cl)c2nnnn2Cc2cccs2)CC1 (configuration not stated)	10	89*	-1	0.1	92*	0.1
CC(C)N(O)C(=O)NC(C)(C)C	-4	-3	4	1	8	0.9
CCCn1c(C)cc(=O)c2cc(NC(=O)c3ccccn3)ccc21	6	-5	1	1	-10	1.1
COc1cc(/C=C2\C(=O)ON=C2c2ccccc2)cc(OC)c1OC	6	12	-9	0.9	-19	1.2
COc1ccc(N2CSC3=C(C#N)C(c4cccs4)CC(=O)N3C2)cc1 (configuration not stated)	-10	13	2	0.9	32	0.7
CCOC(=O)C1=C(C)NC(=O)NC1c1ccc(OCC(=O)Nc2ccccc2)c(OC)c1 (configuration not stated)	11	70*	1	0.3	91*	0.1
COc1ccc(NC(=O)CSc2[nH]c(=O)cc(C)c2C#N)cc1OC	1	34	-3	0.7	33	0.7
CCC(C)(C)n1nnnc1CN1CCc2ccccc21	11	61*	-4	0.4	13	0.9
COc1ccc(N2CCN(C(=O)Cn3c(=O)[nH]c4ccsc4c3=O)CC2)cc1	-5	-9	-9	1.1	-12	1.1
O=C(COC(=O)c1cc(=O)[nH]c2ccccc12)NC(=O)NC1CCCCC1	30	9	3	0.9	53*	0.5
SMILES	PostGolgi ctrl	CYP2C19 inhib	PostGolgi yeast	CYP2C19 activ	CYP2C9 inh	CYP2C9 activ
CCOC(=O)CNC(=O)CNC(=O)Cn1ccc2ccccc2c1=O	2	-6	-17	1.1	-7	1.1
COc1ccc(/C=N/NC(=O)c2ccn[nH]2)cc1COc1ccc(Cl)cc1Cl	62*	22	0	0.8	40	0.6
COc1cc(C(=O)Nc2ccc(Br)cc2C(=O)c2cc(OC)c(OC)c(OC)c2)cc(OC)c1OC	7	68*	-2	0.3	93*	0.1
O=C(Nc1ccc(Cl)cc1)c1cccnc1N1CCCCC1	24	79*	3	0.2	78*	0.2
Cc1ccc2c(c1)[nH]c1c(=O)n(Cc3ccccn3)cnc12	8	21	-1	0.8	9	0.9
COC(=O)CCS(=O)(=O)c1ccc(Cl)c(Cl)c1	0	48	4	0.5	-20	1.2
CCOc1ccc(-c2nc(C#N)c(NCc3ccc4c(c3)OCO4)o2)cc1	-10	-12	-8	1.1	28	0.7
Cc1ccc(S(=O)(=O)N2CCC(C(=O)NCc3ccncc3)CC2)cc1	8	84*	-13	0.2	99*	0
COC(=O)c1cc2sc(Cl)cc2n1CC(=O)N1CCCc2ccccc21	36*	83*	-8	0.2	73*	0.3
CCN(CC)C(=O)CSc1nc2nc(C)cc(C)c2c(=O)[nH]1	7	-16	-4	1.2	16	0.8
C=CCSc1nccc(-c2nn(-c3ccc(C)cc3)ccc2=O)n1	34*	24	2	0.8	46	0.5
CCC(C(=O)NCc1ccc(F)cc1)N(Cc1ccco1)C(=O)c1snc(C(N)=O)c1N (configuration not stated)	11	58*	3	0.4	50*	0.5
N#Cc1ccc(-c2ccccc2)nc1SCC(=O)c1cc2ccccc2oc1=O	9	8	-5	0.9	76*	0.2
CCOC(=O)CN1C(=O)C(O)=C(C(C)=O)C1c1ccccc1 (configuration not stated)	8	8	0	0.9	8	0.9
CC(=O)N1CCC2(CC1)C(C#N)=C(N)Oc1n[nH]c(C)c12	0	-10	6	1.1	-21	1.2
C=CCOC(=O)C1=C(C)NC(SCC(=O)N(CC)CC)=C(C#N)C1c1ccco1 (configuration not stated)	-1	69*	11	0.3	80*	0.2
N#Cc1ccc(C(c2nnnn2C2CCCC2)N2CCC(Cc3ccccc3)CC2)cc1 (configuration not stated)	5	56*	8	0.4	26	0.7
Cc1ccccc1NC(NC(=O)c1cccs1)C(Cl)(Cl)Cl (configuration not stated)	7	99*	4	0	96*	0
CN(C)CC(=O)c1c[nH]c2ccccc12	24	2	-2	1	1	1
CC(=O)c1cccc(N(CC(=O)NCC2CCCO2)C(=O)CCC(=O)Nc2cc(C)on2)c1 (configuration not stated)	41*	8	-9	0.9	-10	1.1
CC(Nc1cc(N2CCCC2)ccc1[N+](=O)[O-])c1ccccc1 (configuration not stated)	9	-4	5	1	7	0.9
CCOC(=O)c1ccc(N2CSC3=C(C#N)C(c4cccs4)CC(=O)N3C2)cc1 (configuration not stated)	8	90*	-14	0.1	94*	0.1
CN(C1CCCCC1)S(=O)(=O)Cc1ccccc1	3	54*	0	0.5	16	0.8
CC1(C)Cc2c(c(N3CCOCC3)nc3sc(C#N)c(N)c23)CS1	8	-13	13	1.1	-2	1
